Several values for one entry are separate records, joined by “and”; a condition that tells them apart may be missing. Equal entries are not always repeated. Results filed as inconclusive are left out. Some compounds were tested as several samples or in several runs, with calls that do not always agree. Activity calls are given as the source filed them. Unless noted, calls come from the whole dose curve.

Assay [1] can be described thus: Nuclear factor erythroid 2-related factor 2/antioxidant responsive element (Nrf2/ARE) small molecule agonists: qHTS cell viability counter screen in human keratinocytes (AID 1919968; active = well fitted curve in the direction sought with a large enough effect in the repeat runs; an effect the other way counts as inactive or inconclusive; note: nearly all actives have a fitted effect of over 55% in size; note: potency is the fitted concentration of half-maximal effect). In outline:
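Viability counter-screen: KeratinoSens reporter cells, DMSO-delivered compounds, 23 h at 37 C, CellTiter-Fluor fluorescence.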

Assay [2] addresses Gonadotropin-releasing hormone receptor (Homo sapiens) (UniProt P30968). In words: Human gonadotropin-releasing hormone receptor (GnRHR) small molecule agonists, calcium flux assay in GnRHR-HEK293 cells (AID 1920063). Note: nearly all actives have a fitted effect of over 35% in size. In outline: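 Tox21-format agonist screen using human GnRHR-expressing HEK293 cells and a fluorescent calcium dye; kinetic 3-min fluorescence reading after compound addition, 15-point concentration series run in triplicate.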
Background: A change in cytosolic calcium serves as a functional read-out for many receptors and channels.

For assay [3], the target named is KiSS-1 receptor (Homo sapiens) (UniProt Q969F8). The assay is described as follows: Human kisspeptin (KISS1R) small molecule agonists, calcium flux assay in KISS1R-HEK293 cells (AID 1920064; active = well fitted curve in the direction sought with a large enough effect in the repeat runs; an effect the other way counts as inactive or inconclusive). Summed up:
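Intracellular calcium mobilization in KISS1R-HEK293 cells was recorded by fluorescence (Ex/Em 480/540) for 3 min following compound addition to cells pre-loaded 1 h with calcium dye.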

Assay [4] can be described thus: G protein-coupled receptor (GPCR) small molecule agonists, calcium flux assay: HEK293 wild type cell line counter screen (AID 1920065). In outline: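 In this agonist-mode screen, ATP is the positive control and DMSO the vehicle. Cells grow 18 h before a 1 h dye incubation at 37 C; signal is taken at Ex/Em 480/540 over 3 min.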
Assay [5] can be described thus: p53 small molecule agonists, cell-based qHTS assay with human liver microsomes (AID 1963577). In outline: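 p53RE-bla cells, 4,000/well, compound added after 5 h, with human liver microsomes 0.5 mg/mL and NADPH 0.5 mg/mL final; 16 h at 37 C, then LiveBLAzer 2 h RT, fluorescence.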
(In qHTS, concentration-response curves come from the screen itself.)

Assay [6] is described as follows: p53 small molecule agonists, cell-based qHTS assay with rat liver microsomes (AID 1963578). Summed up:
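p53RE-bla cells, 4,000/well, pre-incubated 5 h, then given compounds plus rat liver microsomes (0.5 mg/mL final) and NADPH (0.5 mg/mL final). Incubation 16 h at 37 C; beta-lactamase reporter read by LiveBLAzer fluorescence after 2 h at room temperature.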

A short description of assay [7]: p53 small molecule agonists, cell-based qHTS assay with human liver microsomes: qHTS cell viability counter screen (AID 1963579). Note: nearly all actives have a fitted effect of over 45% in size. Note: potency is the fitted concentration of half-maximal effect. In outline:
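p53RE-bla cells, 4,000/well, dosed 5 hours after plating, with human liver microsomes (0.5 mg/mL final) plus NADPH (0.5 mg/mL final), 16 hours at 37 C. Viability read as CellTiter-Glo luminescence after 30 min at room temperature.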

A short description of assay [8]: p53 small molecule agonists, cell-based qHTS assay (AID 1963582; active = well fitted activation curve with a large enough effect in the signal ratio in the repeat runs, not every such curve was filed as active; the % refers to the signal ratio). In outline:
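Agonist activity was scored from beta-lactamase FRET fluorescence in p53RE-bla cells treated 16 h at 37 C with compounds in DMSO, substrate incubation being 2 h at room temperature.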

In assay [9] the target is Beta-2 adrenergic receptor (Homo sapiens) (UniProt P07550). The assay is described as follows: Adrenergic beta2 receptor (ADRB2) small molecule antagonists, cell-based qHTS assay (AID 1963592). Note: nearly all actives have a fitted effect of over 50% in size. Note: potency is the fitted concentration of half-maximal effect. Summed up:
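Cells (CHO, stable ADRB2 overexpression) incubated 18-20hr at 37C; compounds added from DMSO; agonist mix (1nM isoproterenol, 100uM IBMX, 25uM Ro-20-1724) added; 0.5hr RT; d2-cAMP and anti-cAMP-cryptate added; 1hr RT; 665/615 nm read.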

The target in assay [10] is D(2) dopamine receptor (Homo sapiens) (UniProt P14416). In words: Dopamine D2 receptor (DRD2) small molecule agonists, cell-based qHTS assay (AID 1963594). Note: nearly all actives have a fitted effect of over 35% in size. In outline: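 HEK293 cells stably expressing DRD2 were cultured 24 h at 37 C, then given Ro20-1724 (0.1 mM final) and compounds for 10 min at room temperature. NKH477 (200nM) was then added for 30 min. cAMP was read by HTRF.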

Assay [11] in a line: p53 small molecule agonists, cell-based qHTS assay with rat liver microsomes: qHTS cell viability counter screen (AID 1963580). Note: nearly all actives have a fitted effect of over 45% in size. Summed up:
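In HCT-116 cells carrying a p53 response element-bla reporter, compounds were metabolically activated in situ by rat liver microsomes with NADPH over 16 h. Cell ATP content then served as the cytotoxicity measure.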

A short description of assay [12]: p53 small molecule agonists, cell-based qHTS assay: qHTS cell viability counter screen (AID 1963581). Note: nearly all actives have a fitted effect of over 45% in size. In outline: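 Compounds are pinned onto HCT-116 p53RE-bla cells and left 16 h at 37 C. Following the reporter FRET read, ATP is quantified by CellTiter-Glo luminescence after 30 min at room temperature.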
Assay [13] concerns the target 5-hydroxytryptamine receptor 2A (Homo sapiens) (UniProt P28223). The assay is described as follows: 5-hydroxytryptamine receptor 2A (HTR2A) small molecule antagonists, cell-based qHTS assay (AID 1963586). Note: nearly all actives have a fitted effect of over 45% in size. Note: potency is the fitted concentration of half-maximal effect. In outline:
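Antagonist-mode intracellular calcium assay: DOI (4 nM) added after 5 min compound pre-incubation at room temperature to dye-loaded HTR2A-CHO cells. Fluorescence followed for 3 min, sampled every second.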

Assay [14] has the same target. The assay is described as follows: 5-hydroxytryptamine receptor 2A (HTR2A) small molecule agonists, cell-based qHTS assay (AID 1963587). Note: nearly all actives have a fitted effect of over 30% in size. Summed up: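 HTR2A-CHO cells, plated 18 h at 37 C/5% CO2, dye-loaded 1 h at 37 C; compounds in DMSO added by pin tool (agonist mode). Intracellular calcium flux read as kinetic fluorescence on FDSS over 2 min at 1 s intervals.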

In assay [15] the target is Muscarinic acetylcholine receptor M1 (Homo sapiens) (UniProt P11229). In words: Cholinergic receptor muscarinic 1 (CHRM1) small molecule antagonists, cell-based qHTS assay (AID 1963588). Note: nearly all actives have a fitted effect of over 40% in size. Summed up: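 CHRM1-CHO calcium-flux assay, antagonist mode. Cells were seeded 18 h, dye-loaded 1 h at 37 C and given compound for 5 min at RT, then acetylcholine was added at 50nM. FDSS fluorescence was read 3 min; 15 concentrations, three runs.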

Assay [16] has the same target. In words: Cholinergic receptor muscarinic 1 (CHRM1) small molecule agonists, cell-based qHTS assay (AID 1963589). Note: nearly all actives have a fitted effect of over 35% in size. In outline: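 Stable CHRM1-CHO cells (human receptor) were incubated 18 h, dye-loaded for 1 h at 37 C and exposed to test compounds for agonist activity, with calcium-dependent fluorescence followed kinetically.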
Assay [17] in a line: cAMP Responsive Elements (CRE) small molecule agonists, cell-based qHTS assay (AID 1963590). In outline:
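FRET-based beta-lactamase readout (LiveBLAzer B/G, 2 h RT) quantified CRE activation in HEK 293T CRE-bla cells after 3 h treatment with DMSO-dissolved compounds.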

Assay [18] deals with Beta-2 adrenergic receptor (Homo sapiens) (UniProt P07550). In words: Adrenergic beta2 receptor (ADRB2) small molecule agonists, cell-based qHTS assay (AID 1963593).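 Note: CHO cells stably overexpressing human ADRB2.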 In outline:
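CHO cells stably over-expressing ADRB2 were plated overnight at 37C, then dosed with compounds plus a stimulation mix containing 100uM IBMX and 25uM Ro-20-1724 for 0.5hr at room temperature. cAMP was measured by HTRF competition, 1hr.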

Assay [19] concerns the target D(2) dopamine receptor (Homo sapiens) (UniProt P14416). The assay is described as follows: Dopamine D2 receptor (DRD2) small molecule antagonists, cell-based qHTS assay (AID 1963595; active = well fitted inhibition curve with a large enough effect in the signal ratio in the repeat runs, with a control signal flat; the % refers to the signal ratio). In outline:
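DRD2-HEK293; 0.1 mM Ro20-1724; cpd 10 min RT; NKH477 200 nM + quinpirole 12 nM, 30 min RT; HTRF cAMP (cAMP-d2/anti-cAMP cryptate), 665/620 nm ratio after 1 h.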

Assay [20] can be described thus: cAMP Responsive Elements (CRE) small molecule antagonists, cell-based qHTS assay (AID 1963591; active = well fitted inhibition curve with a large enough effect in the signal ratio in the repeat runs, not every such curve was filed as active; the % refers to the signal ratio). Summed up: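 qHTS in CRE-bla HEK 293T cells: compound in DMSO, then 0.25 uM NKH477 (final), 3 h at 37 °C/5% CO2; beta-lactamase FRET read-out after 2 h substrate incubation.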

Sequence of D(2) dopamine receptor (Homo sapiens) (P14416 whole entry, looked up): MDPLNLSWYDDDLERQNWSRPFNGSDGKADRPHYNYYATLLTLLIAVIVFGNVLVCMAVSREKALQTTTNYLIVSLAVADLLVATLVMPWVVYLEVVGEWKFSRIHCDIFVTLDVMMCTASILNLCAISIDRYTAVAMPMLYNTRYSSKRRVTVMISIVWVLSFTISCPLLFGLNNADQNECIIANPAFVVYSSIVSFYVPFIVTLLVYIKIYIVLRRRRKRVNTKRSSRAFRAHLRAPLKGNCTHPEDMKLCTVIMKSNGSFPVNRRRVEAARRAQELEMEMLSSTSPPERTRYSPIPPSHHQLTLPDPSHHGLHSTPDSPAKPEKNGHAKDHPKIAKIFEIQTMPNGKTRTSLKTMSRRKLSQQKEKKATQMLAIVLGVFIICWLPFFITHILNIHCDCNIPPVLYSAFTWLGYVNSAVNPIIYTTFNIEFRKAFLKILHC
Sequence of Beta-2 adrenergic receptor (Homo sapiens) (P07550 whole entry, looked up): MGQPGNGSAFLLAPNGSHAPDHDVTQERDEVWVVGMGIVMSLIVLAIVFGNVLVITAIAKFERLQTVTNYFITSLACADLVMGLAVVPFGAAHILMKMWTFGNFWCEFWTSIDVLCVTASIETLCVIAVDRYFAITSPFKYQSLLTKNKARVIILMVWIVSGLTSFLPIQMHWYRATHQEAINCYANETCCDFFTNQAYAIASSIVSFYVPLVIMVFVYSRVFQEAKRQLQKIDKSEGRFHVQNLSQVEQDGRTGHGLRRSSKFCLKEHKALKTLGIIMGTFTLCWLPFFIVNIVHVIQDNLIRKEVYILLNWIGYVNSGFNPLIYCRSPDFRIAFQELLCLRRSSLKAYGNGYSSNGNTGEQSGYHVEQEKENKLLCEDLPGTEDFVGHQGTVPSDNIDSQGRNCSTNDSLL
Sequence of 5-hydroxytryptamine receptor 2A (Homo sapiens) (P28223 whole entry, looked up): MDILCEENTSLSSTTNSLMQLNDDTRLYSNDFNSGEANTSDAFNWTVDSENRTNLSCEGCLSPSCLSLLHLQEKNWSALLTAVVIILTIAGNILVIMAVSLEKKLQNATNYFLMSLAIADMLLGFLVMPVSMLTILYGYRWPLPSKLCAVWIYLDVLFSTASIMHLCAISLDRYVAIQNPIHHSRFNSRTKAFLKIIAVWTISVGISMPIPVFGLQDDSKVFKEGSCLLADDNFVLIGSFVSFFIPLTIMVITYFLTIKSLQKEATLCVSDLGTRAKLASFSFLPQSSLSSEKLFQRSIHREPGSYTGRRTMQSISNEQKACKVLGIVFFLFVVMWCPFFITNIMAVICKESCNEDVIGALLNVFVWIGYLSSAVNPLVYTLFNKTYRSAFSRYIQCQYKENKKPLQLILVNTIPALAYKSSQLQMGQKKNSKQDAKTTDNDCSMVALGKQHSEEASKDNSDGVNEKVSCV
Sequence of Muscarinic acetylcholine receptor M1 (Homo sapiens) (P11229 whole entry, looked up): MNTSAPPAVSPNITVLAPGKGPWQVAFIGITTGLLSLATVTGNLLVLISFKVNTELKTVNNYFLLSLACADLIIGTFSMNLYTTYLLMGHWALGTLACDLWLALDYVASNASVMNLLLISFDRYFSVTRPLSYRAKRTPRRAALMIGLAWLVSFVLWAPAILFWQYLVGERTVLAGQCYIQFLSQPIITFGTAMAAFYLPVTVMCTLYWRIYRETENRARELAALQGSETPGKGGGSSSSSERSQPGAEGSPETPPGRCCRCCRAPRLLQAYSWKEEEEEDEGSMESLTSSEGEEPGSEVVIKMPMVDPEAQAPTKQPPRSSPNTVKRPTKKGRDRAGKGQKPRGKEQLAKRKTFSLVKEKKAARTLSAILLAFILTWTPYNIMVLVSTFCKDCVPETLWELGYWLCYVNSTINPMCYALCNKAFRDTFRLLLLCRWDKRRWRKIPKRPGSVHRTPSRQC
Sequence of Gonadotropin-releasing hormone receptor (Homo sapiens) (P30968 whole entry, looked up): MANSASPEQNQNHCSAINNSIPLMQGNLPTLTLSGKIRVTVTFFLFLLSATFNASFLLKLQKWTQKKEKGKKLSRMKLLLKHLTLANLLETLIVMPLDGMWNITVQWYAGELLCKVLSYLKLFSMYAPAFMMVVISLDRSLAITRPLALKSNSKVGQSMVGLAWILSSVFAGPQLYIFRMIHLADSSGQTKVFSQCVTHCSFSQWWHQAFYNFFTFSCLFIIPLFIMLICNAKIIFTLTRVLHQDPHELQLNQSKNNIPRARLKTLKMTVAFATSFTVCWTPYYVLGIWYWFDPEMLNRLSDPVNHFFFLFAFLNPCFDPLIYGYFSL
Sequence of KiSS-1 receptor (Homo sapiens) (Q969F8 whole entry, looked up): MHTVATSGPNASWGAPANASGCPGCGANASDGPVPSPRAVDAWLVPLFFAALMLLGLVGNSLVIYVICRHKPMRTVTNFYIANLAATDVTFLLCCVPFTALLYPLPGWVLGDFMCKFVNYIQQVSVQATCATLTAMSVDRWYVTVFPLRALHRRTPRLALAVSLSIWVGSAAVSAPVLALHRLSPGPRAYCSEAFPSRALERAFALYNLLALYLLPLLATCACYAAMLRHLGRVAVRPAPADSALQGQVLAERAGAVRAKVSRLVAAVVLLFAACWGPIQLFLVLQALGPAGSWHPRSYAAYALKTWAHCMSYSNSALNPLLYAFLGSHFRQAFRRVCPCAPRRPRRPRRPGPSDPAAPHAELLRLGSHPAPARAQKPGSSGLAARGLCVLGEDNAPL

In the case of `COc1ccc(CCN2CCC(Nc3nc4ccccc4n3Cc3ccc(F)cc3)CC2)cc1`, the Potency in [1] is 11.1 µM (active) and 23.7 µM (active); in assay [7], 14.8 µM (active) and inactive; in [9] it was 55.7 µM (active) and inactive. The Potency result in [2], in assay [3], in assay [4], in [5], in [6] and in assay [8] was “inactive” throughout. Further, the Potency entry in assay [10] is “inactive”.

As for `CC(C)CCCCCOC(=O)CS`, the Potency entry in assay [1], in assay [2], in assay [3], in assay [4], in [7] and in assay [11] was “inactive” each time. Also, the Potency result in assay [12], in [8], in assay [14], in [15], in assay [16] and in [17] was “inactive” each time. In addition, the Potency result in [9], in assay [18], in assay [10] and in assay [19] was “inactive” throughout. In [13], the Potency was 1.88 µM (active).

On to `NCCNCCNCCN`, for which the Potency result in assay [1], in [2], in assay [3], in [4], in [5] and in assay [6] was “inactive” in each case. For the same molecule, the Potency result in assay [7], in assay [12], in [8], in assay [13], in assay [14] and in assay [15] was “inactive” in each case. The Potency result in [16], in assay [17], in assay [20], in assay [9], in [18] and in [10] was “inactive” each time. Further, the Potency result in [19] is “inactive”.

Consider `CCN1CCC[C@H]1CNC(=O)c1c(O)c(Cl)cc(Cl)c1OC`, for which the Potency entry in [1], in assay [2], in assay [3], in assay [4], in assay [5] and in [6] was “inactive” throughout. The Potency result in assay [11], in assay [12], in [8], in assay [14], in [15] and in assay [16] was “inactive” each time. The Potency result in assay [17], in assay [20], in assay [9] and in assay [10] was “inactive” in each case. In assay [13], the Potency was 18.3 µM (active).

Consider `C/C=C(\C)C(=O)OCc1ccccc1`, for which the Potency entry in assay [1], in assay [2], in assay [3], in [4], in [5] and in [6] was “inactive” throughout. The Potency entry in [7], in [12], in assay [8], in assay [13], in assay [14] and in assay [15] was “inactive” each time. The Potency result in assay [16], in [17], in assay [20], in assay [9], in assay [10] and in assay [19] was “inactive” in each case.

Take `CC[C@]1(O)C[C@@H]2CN(CCc3c([nH]c4ccccc34)[C@@](C(=O)OC)(c3cc4c(cc3OC)N(C)[C@H]3[C@@](O)(C(=O)OC)[C@H](OC(C)=O)[C@]5(CC)C=CCN6CC[C@]43[C@@H]65)C2)C1`: the Potency result in assay [1], in assay [2], in [3], in assay [4], in assay [5] and in assay [6] was “inactive” each time. The Potency entry in assay [18], in assay [10] and in [19] was “inactive” throughout.

With `CC/C(=C(/CC)c1ccc(O)cc1)c1ccc(O)cc1`, the Potency in assay [1] is 42.9 µM (active) and 61.1 µM (active). Moreover, the Potency entry in assay [2], in assay [3], in assay [4], in [5], in [6] and in assay [7] was “inactive” in each case. For the same molecule, the Potency entry in assay [11], in [20], in [9], in assay [18] and in assay [19] was “inactive” each time.

Take `COc1ccc2nc(N)sc2c1`: the Potency result in assay [1], in assay [2], in assay [3], in assay [4], in assay [7] and in assay [11] was “inactive” throughout. For the same molecule, the Potency result in assay [12], in assay [13], in [14], in [15], in [16] and in assay [20] was “inactive” each time. Besides, the Potency result in [9], in [18], in assay [10] and in assay [19] was “inactive” throughout.
